According to PubChem BioAssay AID624351 (Southern Research Specialized Biocontainment Screening …, 2012):
Out of some 2,400 compounds screened, about 1,400 (58%) were called active. The set was probably picked from earlier hits. The list shows a part of the results. Values without a mark were called inactive.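 The calls were made as follows: active = inhibition of 30% or more at any tested dose; inconclusive = primary hits over the limit that were never retested; inactive = the rest.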

Assay: ADP Hunter readout inhibition without MgcRacGAP – biochemical, coupled enzyme counter-screen, artefact control for MgcRacGAP inhibitor project, dose response (AID 624351);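 also: signal is the ADP detection kit reading of free GDP without any GAP enzyme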;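 as to inhibition: 0% = median positive control wells and 100% = median negative control wells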
Details: fluorescence, no MgcRacGAP; series mostly up to 80 µM; inhibition: at the top concentration

| Compound | IC50 | inhibition |
| --- | --- | --- |
| CCN(CC)CCNc1ccc(C)c2sc3ccc(O)cc3c(=O)c12 | 33.2 µM (active) | – |
| O=c1cc(-c2ccc(O)c(O)c2)oc2cc(O)c(C3OC(CO)C(O)C(O)C3O)c(O)c12 (configuration not stated) | 45.9 µM (active) | – |
| Nc1cc(SCc2ccc([N+](=O)[O-])cc2)ncn1 | – | -2% |
| CCN1CCN(CCCOc2ccc(Cl)cc2Br)CC1 | – | 27.8% |
| Cc1ccc(NC(=O)CN2CCC(Cc3ccccc3)CC2)cc1S(=O)(=O)N(C)C | – | 7.91% |
| CCN(CC)S(=O)(=O)c1cccc(NC(=O)CNC2CCCCCC2)c1 | – | 23% |
| C=CCn1c(=O)/c(=C/c2ccc(O)cc2)s/c1=C(/C#N)c1nnc2n1CCCCC2 | 58.7 µM (active) | – |
| O=C1CC(c2ccccc2)CC(O)=C1C=Nc1ccc(O)cc1 (configuration not stated) | 28.9 µM (active) | – |
| C=C(CN(C)C)C(=O)c1ccc(OC2OC(COC(C)=O)C(OC(C)=O)C(OC(C)=O)C2OC(C)=O)cc1 (configuration not stated) | – | -2.5% |
| O=C(O)CN1C(=O)/C(=C/c2ccc(SCc3ccccc3)o2)SC1=S | – | -9.9% |
| O=C(Nc1cc(Br)c(O)c(Br)c1)c1cccc(NC(=O)c2ccco2)c1 | 81.3 µM (active) | – |
| COc1ccccc1N1CCN(CC(=O)c2ccc(F)cc2)CC1 | – | -12.8% |
| O=C1NN(c2ccc(Br)cc2)C(=O)/C1=C\c1ccc(O)cc1O | – | 29.1% |
| CCN=C1S/C(=C\c2ccc(O)c(OCC)c2)C(=O)N1CC | 39 µM (active) | – |
| Cc1csc(=O)n1CC(=O)OC(C)C(=O)Nc1ccc(N(C)C)cc1 (configuration not stated) | 56.8 µM (active) | – |
| CCN(c1ccccc1)S(=O)(=O)c1ccc(Cl)c(NC(=O)CN(C)C2CCN(C)CC2)c1 | – | 10.9% |
| COc1ccc(CN2CCN(Cc3ccc4ccccc4c3)CC2)cc1OC | – | 15% |
| CCN(CC)CCn1c2ccccc2c(=O)c2c(O)ccc(O)c21 | – | -1.29% |
| O=c1[nH][nH]cc1C=Nc1cc(Cl)ccc1O | 46 µM (active) | – |
| O=C(CNc1ccc(Oc2ccccc2)cc1)N1CCOCC1 | – | 17.7% |
| CS(=O)(=O)Cc1nc2ccccc2oc1=O | 74.1 µM (active) | – |
| O=C1OCC/C1=C\c1ccc(O)cc1 | 27.6 µM (active) | – |

| Compound | IC50 | inhibition |
| --- | --- | --- |
| NC(=O)N/N=C/c1ccc(N2CCOCC2)s1 | 45.8 µM (active) | – |
| COc1cc2[nH]c(=S)nc(Nc3ccc(NC(C)=O)cc3)c2cc1OC | – | 4.2% |
| CN=C1S/C(=C\c2ccc(O)c(Br)c2)C(=O)N1C | 45.8 µM (active) | – |
| CCN1CCN(CC(=O)Nc2ccc(C)c(Br)c2)CC1 | – | 19.2% |
| C=CCn1c(SCC(=O)Nc2ccc(N(C)C)cc2)nnc1-c1cccc(C)c1 | 58.8 µM (active) | – |
| O=C(/C=C/c1ccc(O)c(O)c1)NC(=O)c1ccccc1O | 21.9 µM (active) | – |
| O=C1C=CC2(C=C1)O[C@H](Cc1ccccc1)[C@@H](Cc1ccccc1)O2 | – | 4.01% |
| Nc1ccc2nc(N)sc2c1 | 11 µM (active) | – |
| O=C1C2C3C=CC(CC3)C2C(=O)N1/N=C/c1ccc(O)c(O)c1 (configuration not stated) | 64.1 µM (active) | – |
| Cc1cccc(-n2nc3c(c2NC(=O)c2ccco2)CSC3)c1C | – | 0.97% |
| COc1ccc(CN2CCN(Cc3ccc(Br)cc3)CC2)c(OC)c1OC | – | 25.7% |
| COc1cc(/C=N/NC(=O)C(C)n2nnc3ccccc32)ccc1O (configuration not stated) | 23.6 µM (active) | – |
| C=CCc1cc(Cl)ccc1OCCN(C)C | – | 18.7% |
| CCNc1nc(NCC)nc(N/N=C/c2ccc(O)c(O)c2)n1 | 50.4 µM (active) | – |
| Cc1ccc(Cl)cc1-c1ccc(C=Nc2ccc(N3CCOCC3)cc2)o1 | 11.4 µM (active) | – |
| Cc1nc2ccc(-c3nc4ccc(N)cc4[nH]3)cc2[nH]1 | 58.5 µM (active) | – |
| O=C(c1ccc(Cl)c(S(=O)(=O)N2CCCCCC2)c1)N1CCN(c2ccc(O)cc2)CC1 | 34.3 µM (active) | – |
| CC1(C)CC(=O)C(C(C2=C(O)CC(C)(C)CC2=O)c2cccs2)C(=O)C1 (configuration not stated) | – | 1.47% |
| CN(C)c1ccc(NS(=O)(=O)c2cc(Cl)ccc2Cl)cc1 | 50 µM (active) | – |
| CC(=O)Nc1ccc(Nc2ccccc2)cc1 | 75.5 µM (active) | – |
| Oc1ccc(-c2csc(Nc3cccnc3)n2)cc1 | 15.8 µM (active) | – |
| COc1ccc(-c2cn[nH]c2-c2ccc(O)cc2O)cc1 | 47.9 µM (active) | – |

| Compound | IC50 | inhibition |
| --- | --- | --- |
| CCOc1cc(/C=N/NC(=O)C(OC)c2ccccc2)ccc1O (configuration not stated) | 58.2 µM (active) | – |
| Cc1cc(O)ccc1NC(=O)c1ccccc1 | 71 µM (active) | – |
| CCN1/C(=C/c2ccc3cc(C)ccc3[n+]2CC)Sc2cc(C)ccc21 | – | 0.65% |
| CCCCCCCCCCCCCCCC[n+]1ccccc1 | – | 4.98% |
| CC(C)c1ccc(NC(=O)CNCC(c2ccccc2)N(C)C)cc1 (configuration not stated) | – | 18.8% |
| Nc1ccc2[nH]c(=S)sc2c1 | – | 26.9% |
| CC(C)=NNc1cc([N+](=O)[O-])cc2c1C(=O)N(C)S2=O (configuration not stated) | – | 2.89% |
| CCOC(=O)C1(C)C=C(Nc2ccc(O)cc2)C(=O)N1c1ccc(O)cc1 (configuration not stated) | 19.6 µM (active) | – |
| CCOc1cc(/C=N/NC(=O)CN2CCCCC2)ccc1O | 55.5 µM (active) | – |
| COc1ccc(CN2CCN(C(C)C(=O)N(C)Cc3cccc(F)c3)CC2)cc1OC (configuration not stated) | – | 22.3% |
| COc1cc(-c2nc3cnccn3c2Nc2ccc(C)cc2)ccc1O | 45.3 µM (active) | – |
| CCN(CC)c1ccc(N=Cc2c(C)[nH]c3ccccc23)cc1 | 41.6 µM (active) | – |
| C=CCN=c1scc(C)n1/N=C/c1ccc(O)c(O)c1 | 15.4 µM (active) | – |
| COc1cc2nc(N3CCNCC3)nc(N)c2cc1OC | – | 6.38% |
| O=C(O)c1c2c(nc3ccccc13)/C(=C/c1ccc(O)cc1)CCC2 | 60.2 µM (active) | – |
| Oc1ccc(/C=N/Nc2nccnc2Cl)c(O)c1 | 12.8 µM (active) | – |
| Cc1c(O)ccc2c3c(c(=O)oc12)CCCC3 | 23.7 µM (active) | – |
| O=C(CNCc1ccc(Cl)cc1)Nc1ccc2c(c1)OCCO2 | – | 14.6% |
| CSc1nc(=S)c2[nH]c(=S)[nH]c2[nH]1 | – | 13.2% |
| O=C(Nc1ccc(O)cc1)c1cc2n(n1)C(C(F)(F)F)CC(c1ccco1)N2 (configuration not stated) | 28.7 µM (active) | – |
| Oc1ccc(/C=N/Nc2ccc(C(F)(F)F)cn2)c(O)c1 | 34.8 µM (active) | – |
| O=C(c1cccc(Cl)c1)N1CCN(Cc2ccncc2)CC1 | – | 23.4% |

| Compound | IC50 | inhibition |
| --- | --- | --- |
| CC(C)[C@H](N[C@@H](C)c1ccccc1)c1c(O)ccc2ccccc12 | 17.4 µM (active) | – |
| CN(C)C=Nc1ccc2nc3c(cc2c1)[nH]c1ccccc13 | – | -11.8% |
| N#CC1=C(S)N(c2ccccc2)C2(CCCCC2)NC1=O | – | -2.39% |
| CCOc1cc(CNc2ccc(N3CCCCC3)cc2)cc(Br)c1OCC(=O)NC(C)(C)C | 20.4 µM (active) | – |
| C#CCOCCOCCOCCNc1nc(N2CCN(C(=O)[C@H](CCCCN)n3cc(CN)nn3)CC2)nc(N2CCN(C(=O)[C@H](CCCCN)n3cc(CN)nn3)CC2)n1 | – | 3.07% |
| COc1ccc(CN2CCCC(C(=O)N3CCCC3)C2)cc1 (configuration not stated) | – | 7.37% |
| Cc1ccc(S(=O)(=O)N2CCOCC2)cc1NC(=O)CNCc1cccnc1 | – | 19.8% |
| Cc1ccc2nc(/N=C(\N)NC(=O)N3c4ccccc4Sc4ccccc43)nc(C)c2c1 | – | 17.9% |
| O=C1N=c2ccccc2=C1c1sc(Nc2ccc(O)cc2)nc1O | – | 20.5% |
| C/C(CC(=O)Nc1ccc(N(C)C)cc1)=N\NC(=O)c1ccc([N+](=O)[O-])cc1Cl | 61.6 µM (active) | – |
| CC(=C/c1ccccc1)/C=N/n1c(-c2ccco2)n[nH]c1=S | 66.7 µM (active) | – |
| Cc1ccn2c(NC3CCCC3)c(-c3ccncc3)nc2c1 | 49 µM (active) | – |
| CCOc1ccccc1N1CCN(C/C=C/c2ccc(N(C)C)cc2)CC1 | – | 24.8% |
| CCCC1=NN2C(=N)/C(=C\c3ccc(SCc4ccco4)o3)C(=O)N=C2S1 | – | -0.24% |
| COc1ccc(CN2CCN(C(=O)CC(C)C)CC2)cc1OC | – | 15.3% |
| CN(C)c1ccc(NC(=O)CN2C(=O)c3ccccc3C2=O)cc1 | 83.9 µM (active) | – |
| O=C(Nc1ccc(O)cc1)c1ccccc1OCc1ccccc1 | 44.8 µM (active) | – |
| N/C(=N\OC(=O)N1c2ccccc2Sc2ccccc21)c1ccccc1 | – | 28.5% |
| CN1C=CC=C/C1=C(\C#N)c1nc2ccccc2[nH]1 | 52.5 µM (active) | – |
| COCCNC(=O)COc1ccc(Nc2ccccc2)cc1 | 62.8 µM (active) | – |
| CN(C)/N=C/c1ccc(OC(=O)c2cccc([N+](=O)[O-])c2)cc1 | – | -2.18% |
| O=C(Cc1ccc(Cl)cc1)N/N=C/c1ccc(O)c(O)c1 | 19.4 µM (active) | – |

| Compound | IC50 | inhibition |
| --- | --- | --- |
| O=C(N/N=C/c1ccc(F)cc1)c1cc(-c2ccco2)nc2ccccc12 | – | -10.7% |
| Cc1ccc(C(C)C)c(OCCCCN2CCNCC2)c1 | – | 25.1% |
| O=c1ccn(-c2ccccc2)[nH]1 | 51.3 µM (active) | – |
| COc1cc(/C=N/NC(=O)c2ccc(N3CCCC3=O)cc2)ccc1O | 31.5 µM (active) | – |
| O=c1oc(-c2ccc(O)c(O)c2)cc2cccc(O)c12 | 20.7 µM (active) | – |
| Oc1ccc(/C=N/NC2=NCCCCC2)c(O)c1 | 67.6 µM (active) | – |
| CCOc1cc(/C=C(\C#N)c2[nH]nc(N)c2C#N)ccc1O | 45.7 µM (active) | – |
| O=S(=O)(NC1=NCCCCC1)c1ccc2sc(NS(=O)(=O)c3ccc4ccccc4c3)nc2c1 | – | -3.65% |
| CCn1nc(NS(=O)(=O)c2ccccc2[N+](=O)[O-])c2cc3ccc(C)cc3nc21 | – | 7.55% |
| O=C(c1cccnc1)N1CCN(Cc2cccc(Br)c2)CC1 | – | 0.22% |
| COC(=O)/C(=C/Nc1ccc(O)cc1)[N+](=O)[O-] | 23.9 µM (active) | – |
| O=C(CCc1ccc(O)c(O)c1)N/N=C/c1ccc2c(c1)OCO2 | – | 9.28% |
| Cc1ccc(NC(=O)CN2CCN(C)CC2)cc1Br | – | 20.3% |
| Oc1ccc(NC(=S)Nc2ccc(O)cc2)cc1 | 46.5 µM (active) | – |
| Cc1cc(Br)cc(C=Nc2ccc(N3CCOCC3)cc2)c1O | 14.7 µM (active) | – |
| COCCn1c(=S)[nH]c2sc3c(c2c1=O)CCCC3 | 34.3 µM (active) | – |
| O=C(CN1CCN(C2CCCCC2)CC1)Nc1ccccc1-c1ccccc1 | – | 27.4% |
| CC1(C)C2CCC(CN=C(N)CSS(=O)(=O)O)C1C2 (configuration not stated) | – | 4.39% |
| Nc1n[nH]c(N)c1N=Nc1ccc2c(c1)OCO2 | 38 µM (active) | – |
